Measurements from the supplement of paper PMC11732987, “Enantioselective OTUD7B fragment discovery through chemoproteomics screening and high-throughput optimisation” (Communications Chemistry, 2025).

Key:
Assay in all cases: log2 ratio of Biotin-Ahx-Ub-VS probe labelling (fragment/DMSO); higher = less target engagement (more negative = stronger competition), active = hit call of the paper (q ≤ 0.05, log2 ratio ≤ -1)
Settings in all cases: compound concentration: 200 uM; treatment time: 3 h
USP34 = USP34 (UniProt Q70CQ2)
Method in brief: (§1)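 Using Biotin-Ahx-Ub-VS at 0.5 µM final for 1 h, DUBs were labelled in HEK293T lysate (495 µg per sample) that had first been treated in triplicate with fragment at 200 µM or vehicle for 3 h. NeutrAvidin enrichment, LysC and trypsin digestion and diaPASEF LC-MS/MS followed. Spectronaut label-free quantities were global-median-normalised. Values are average log2 fragment/vehicle ratios by unpaired t-test, using proteins with ≥2 unique peptides.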

USP36 = target: T1, USP36 (UniProt Q9P275)
T1 sequence (whole entry): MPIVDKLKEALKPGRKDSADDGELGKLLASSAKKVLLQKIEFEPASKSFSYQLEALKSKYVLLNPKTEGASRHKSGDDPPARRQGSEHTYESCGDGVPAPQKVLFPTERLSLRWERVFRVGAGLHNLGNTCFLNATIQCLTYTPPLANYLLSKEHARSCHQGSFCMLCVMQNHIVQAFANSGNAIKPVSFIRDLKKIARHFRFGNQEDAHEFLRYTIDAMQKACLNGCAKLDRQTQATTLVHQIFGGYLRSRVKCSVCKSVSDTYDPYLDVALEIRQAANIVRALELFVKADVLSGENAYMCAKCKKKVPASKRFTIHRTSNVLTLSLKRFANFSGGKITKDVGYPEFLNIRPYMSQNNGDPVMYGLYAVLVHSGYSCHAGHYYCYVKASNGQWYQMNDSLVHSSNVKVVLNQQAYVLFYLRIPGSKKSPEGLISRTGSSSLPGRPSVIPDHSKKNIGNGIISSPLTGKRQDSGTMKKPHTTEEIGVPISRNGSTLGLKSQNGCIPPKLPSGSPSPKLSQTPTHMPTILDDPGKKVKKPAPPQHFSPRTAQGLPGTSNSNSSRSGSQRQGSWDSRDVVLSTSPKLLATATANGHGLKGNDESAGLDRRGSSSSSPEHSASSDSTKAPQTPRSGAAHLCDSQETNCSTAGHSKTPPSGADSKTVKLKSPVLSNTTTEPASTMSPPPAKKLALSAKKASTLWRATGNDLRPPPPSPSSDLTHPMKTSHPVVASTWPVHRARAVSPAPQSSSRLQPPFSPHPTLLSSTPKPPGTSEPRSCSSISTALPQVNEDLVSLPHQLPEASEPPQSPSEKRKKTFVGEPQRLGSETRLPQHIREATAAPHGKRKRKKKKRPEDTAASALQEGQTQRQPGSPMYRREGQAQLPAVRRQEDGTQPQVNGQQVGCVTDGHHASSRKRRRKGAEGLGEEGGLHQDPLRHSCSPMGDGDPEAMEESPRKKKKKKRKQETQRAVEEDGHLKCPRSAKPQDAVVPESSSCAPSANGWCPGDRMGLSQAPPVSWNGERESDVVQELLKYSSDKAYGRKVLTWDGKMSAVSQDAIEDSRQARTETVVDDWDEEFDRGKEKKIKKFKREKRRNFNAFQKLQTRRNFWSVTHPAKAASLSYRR
Method in brief: as §1

USP38 = target: T2, USP38 (UniProt Q8NB14)
T2 sequence (whole entry): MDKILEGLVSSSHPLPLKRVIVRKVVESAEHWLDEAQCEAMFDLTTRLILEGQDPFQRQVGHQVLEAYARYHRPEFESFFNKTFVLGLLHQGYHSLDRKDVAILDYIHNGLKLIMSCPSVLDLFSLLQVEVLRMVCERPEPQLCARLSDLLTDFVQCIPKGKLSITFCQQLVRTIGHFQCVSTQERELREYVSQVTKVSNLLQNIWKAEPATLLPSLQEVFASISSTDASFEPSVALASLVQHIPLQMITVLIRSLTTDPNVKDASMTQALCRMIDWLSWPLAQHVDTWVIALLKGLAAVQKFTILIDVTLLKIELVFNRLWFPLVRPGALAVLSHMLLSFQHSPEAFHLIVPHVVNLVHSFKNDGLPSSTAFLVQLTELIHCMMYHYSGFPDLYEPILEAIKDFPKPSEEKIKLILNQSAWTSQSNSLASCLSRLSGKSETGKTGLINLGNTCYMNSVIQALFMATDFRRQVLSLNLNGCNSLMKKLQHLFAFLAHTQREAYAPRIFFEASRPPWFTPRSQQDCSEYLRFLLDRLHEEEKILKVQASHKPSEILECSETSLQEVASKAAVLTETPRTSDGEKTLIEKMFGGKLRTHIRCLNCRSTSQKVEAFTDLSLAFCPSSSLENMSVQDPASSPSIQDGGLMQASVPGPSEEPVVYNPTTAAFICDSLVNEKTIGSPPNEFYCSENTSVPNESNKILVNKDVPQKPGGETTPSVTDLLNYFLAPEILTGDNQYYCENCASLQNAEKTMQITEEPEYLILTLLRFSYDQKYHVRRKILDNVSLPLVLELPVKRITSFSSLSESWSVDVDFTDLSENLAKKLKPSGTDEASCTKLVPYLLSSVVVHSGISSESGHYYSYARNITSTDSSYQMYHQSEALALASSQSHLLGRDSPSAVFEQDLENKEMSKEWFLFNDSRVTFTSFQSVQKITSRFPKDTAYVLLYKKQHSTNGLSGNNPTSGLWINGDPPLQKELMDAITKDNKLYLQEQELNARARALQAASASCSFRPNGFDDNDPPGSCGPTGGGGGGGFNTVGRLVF
Method in brief: as §1

USP39 = target: T3, USP39 (UniProt Q53GS9)
T3 sequence (whole entry): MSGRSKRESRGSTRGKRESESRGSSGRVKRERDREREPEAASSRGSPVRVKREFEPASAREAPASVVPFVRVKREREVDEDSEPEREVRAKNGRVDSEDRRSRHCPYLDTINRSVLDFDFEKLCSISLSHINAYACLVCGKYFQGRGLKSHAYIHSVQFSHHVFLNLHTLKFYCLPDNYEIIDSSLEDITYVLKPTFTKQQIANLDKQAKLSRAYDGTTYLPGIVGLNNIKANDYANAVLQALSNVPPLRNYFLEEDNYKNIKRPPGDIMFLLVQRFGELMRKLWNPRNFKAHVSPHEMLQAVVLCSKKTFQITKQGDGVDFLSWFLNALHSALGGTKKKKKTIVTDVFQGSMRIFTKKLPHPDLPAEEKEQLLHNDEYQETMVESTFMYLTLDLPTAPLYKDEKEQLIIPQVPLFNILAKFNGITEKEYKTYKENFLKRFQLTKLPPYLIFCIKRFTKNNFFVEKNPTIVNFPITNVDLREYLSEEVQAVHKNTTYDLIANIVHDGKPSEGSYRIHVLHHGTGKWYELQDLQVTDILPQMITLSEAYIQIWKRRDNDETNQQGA
Method in brief: as §1

USP4 = target: T4, USP4 (UniProt Q13107)
T4 sequence (whole entry): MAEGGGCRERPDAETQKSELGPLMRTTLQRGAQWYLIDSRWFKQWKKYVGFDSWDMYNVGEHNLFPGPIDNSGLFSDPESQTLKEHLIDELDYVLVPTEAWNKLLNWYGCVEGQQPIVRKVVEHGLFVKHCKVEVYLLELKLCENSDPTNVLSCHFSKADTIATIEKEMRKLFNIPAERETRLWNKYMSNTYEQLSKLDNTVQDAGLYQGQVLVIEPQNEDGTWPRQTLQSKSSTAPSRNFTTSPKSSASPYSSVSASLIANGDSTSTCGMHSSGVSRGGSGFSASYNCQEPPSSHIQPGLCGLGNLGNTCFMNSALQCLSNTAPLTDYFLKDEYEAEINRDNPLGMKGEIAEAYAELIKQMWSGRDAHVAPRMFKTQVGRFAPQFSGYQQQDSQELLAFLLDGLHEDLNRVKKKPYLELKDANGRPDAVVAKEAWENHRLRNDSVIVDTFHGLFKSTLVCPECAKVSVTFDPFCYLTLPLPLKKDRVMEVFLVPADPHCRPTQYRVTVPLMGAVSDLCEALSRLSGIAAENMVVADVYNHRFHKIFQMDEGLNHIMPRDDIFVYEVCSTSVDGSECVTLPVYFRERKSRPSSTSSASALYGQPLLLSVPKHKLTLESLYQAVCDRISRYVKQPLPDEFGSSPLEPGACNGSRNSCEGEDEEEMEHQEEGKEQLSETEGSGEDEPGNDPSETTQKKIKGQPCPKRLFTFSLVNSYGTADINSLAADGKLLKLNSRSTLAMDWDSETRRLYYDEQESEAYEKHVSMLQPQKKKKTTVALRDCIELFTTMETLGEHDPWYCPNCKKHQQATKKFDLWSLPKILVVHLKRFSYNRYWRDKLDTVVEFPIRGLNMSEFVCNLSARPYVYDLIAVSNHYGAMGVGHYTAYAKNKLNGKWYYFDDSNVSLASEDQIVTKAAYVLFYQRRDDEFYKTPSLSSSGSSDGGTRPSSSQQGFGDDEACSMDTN
Method in brief: as §1

Measured: log2 ratio of Biotin-Ahx-Ub-VS probe labelling

Sequence of USP34 (Q70CQ2 whole entry, the tested form may be a part): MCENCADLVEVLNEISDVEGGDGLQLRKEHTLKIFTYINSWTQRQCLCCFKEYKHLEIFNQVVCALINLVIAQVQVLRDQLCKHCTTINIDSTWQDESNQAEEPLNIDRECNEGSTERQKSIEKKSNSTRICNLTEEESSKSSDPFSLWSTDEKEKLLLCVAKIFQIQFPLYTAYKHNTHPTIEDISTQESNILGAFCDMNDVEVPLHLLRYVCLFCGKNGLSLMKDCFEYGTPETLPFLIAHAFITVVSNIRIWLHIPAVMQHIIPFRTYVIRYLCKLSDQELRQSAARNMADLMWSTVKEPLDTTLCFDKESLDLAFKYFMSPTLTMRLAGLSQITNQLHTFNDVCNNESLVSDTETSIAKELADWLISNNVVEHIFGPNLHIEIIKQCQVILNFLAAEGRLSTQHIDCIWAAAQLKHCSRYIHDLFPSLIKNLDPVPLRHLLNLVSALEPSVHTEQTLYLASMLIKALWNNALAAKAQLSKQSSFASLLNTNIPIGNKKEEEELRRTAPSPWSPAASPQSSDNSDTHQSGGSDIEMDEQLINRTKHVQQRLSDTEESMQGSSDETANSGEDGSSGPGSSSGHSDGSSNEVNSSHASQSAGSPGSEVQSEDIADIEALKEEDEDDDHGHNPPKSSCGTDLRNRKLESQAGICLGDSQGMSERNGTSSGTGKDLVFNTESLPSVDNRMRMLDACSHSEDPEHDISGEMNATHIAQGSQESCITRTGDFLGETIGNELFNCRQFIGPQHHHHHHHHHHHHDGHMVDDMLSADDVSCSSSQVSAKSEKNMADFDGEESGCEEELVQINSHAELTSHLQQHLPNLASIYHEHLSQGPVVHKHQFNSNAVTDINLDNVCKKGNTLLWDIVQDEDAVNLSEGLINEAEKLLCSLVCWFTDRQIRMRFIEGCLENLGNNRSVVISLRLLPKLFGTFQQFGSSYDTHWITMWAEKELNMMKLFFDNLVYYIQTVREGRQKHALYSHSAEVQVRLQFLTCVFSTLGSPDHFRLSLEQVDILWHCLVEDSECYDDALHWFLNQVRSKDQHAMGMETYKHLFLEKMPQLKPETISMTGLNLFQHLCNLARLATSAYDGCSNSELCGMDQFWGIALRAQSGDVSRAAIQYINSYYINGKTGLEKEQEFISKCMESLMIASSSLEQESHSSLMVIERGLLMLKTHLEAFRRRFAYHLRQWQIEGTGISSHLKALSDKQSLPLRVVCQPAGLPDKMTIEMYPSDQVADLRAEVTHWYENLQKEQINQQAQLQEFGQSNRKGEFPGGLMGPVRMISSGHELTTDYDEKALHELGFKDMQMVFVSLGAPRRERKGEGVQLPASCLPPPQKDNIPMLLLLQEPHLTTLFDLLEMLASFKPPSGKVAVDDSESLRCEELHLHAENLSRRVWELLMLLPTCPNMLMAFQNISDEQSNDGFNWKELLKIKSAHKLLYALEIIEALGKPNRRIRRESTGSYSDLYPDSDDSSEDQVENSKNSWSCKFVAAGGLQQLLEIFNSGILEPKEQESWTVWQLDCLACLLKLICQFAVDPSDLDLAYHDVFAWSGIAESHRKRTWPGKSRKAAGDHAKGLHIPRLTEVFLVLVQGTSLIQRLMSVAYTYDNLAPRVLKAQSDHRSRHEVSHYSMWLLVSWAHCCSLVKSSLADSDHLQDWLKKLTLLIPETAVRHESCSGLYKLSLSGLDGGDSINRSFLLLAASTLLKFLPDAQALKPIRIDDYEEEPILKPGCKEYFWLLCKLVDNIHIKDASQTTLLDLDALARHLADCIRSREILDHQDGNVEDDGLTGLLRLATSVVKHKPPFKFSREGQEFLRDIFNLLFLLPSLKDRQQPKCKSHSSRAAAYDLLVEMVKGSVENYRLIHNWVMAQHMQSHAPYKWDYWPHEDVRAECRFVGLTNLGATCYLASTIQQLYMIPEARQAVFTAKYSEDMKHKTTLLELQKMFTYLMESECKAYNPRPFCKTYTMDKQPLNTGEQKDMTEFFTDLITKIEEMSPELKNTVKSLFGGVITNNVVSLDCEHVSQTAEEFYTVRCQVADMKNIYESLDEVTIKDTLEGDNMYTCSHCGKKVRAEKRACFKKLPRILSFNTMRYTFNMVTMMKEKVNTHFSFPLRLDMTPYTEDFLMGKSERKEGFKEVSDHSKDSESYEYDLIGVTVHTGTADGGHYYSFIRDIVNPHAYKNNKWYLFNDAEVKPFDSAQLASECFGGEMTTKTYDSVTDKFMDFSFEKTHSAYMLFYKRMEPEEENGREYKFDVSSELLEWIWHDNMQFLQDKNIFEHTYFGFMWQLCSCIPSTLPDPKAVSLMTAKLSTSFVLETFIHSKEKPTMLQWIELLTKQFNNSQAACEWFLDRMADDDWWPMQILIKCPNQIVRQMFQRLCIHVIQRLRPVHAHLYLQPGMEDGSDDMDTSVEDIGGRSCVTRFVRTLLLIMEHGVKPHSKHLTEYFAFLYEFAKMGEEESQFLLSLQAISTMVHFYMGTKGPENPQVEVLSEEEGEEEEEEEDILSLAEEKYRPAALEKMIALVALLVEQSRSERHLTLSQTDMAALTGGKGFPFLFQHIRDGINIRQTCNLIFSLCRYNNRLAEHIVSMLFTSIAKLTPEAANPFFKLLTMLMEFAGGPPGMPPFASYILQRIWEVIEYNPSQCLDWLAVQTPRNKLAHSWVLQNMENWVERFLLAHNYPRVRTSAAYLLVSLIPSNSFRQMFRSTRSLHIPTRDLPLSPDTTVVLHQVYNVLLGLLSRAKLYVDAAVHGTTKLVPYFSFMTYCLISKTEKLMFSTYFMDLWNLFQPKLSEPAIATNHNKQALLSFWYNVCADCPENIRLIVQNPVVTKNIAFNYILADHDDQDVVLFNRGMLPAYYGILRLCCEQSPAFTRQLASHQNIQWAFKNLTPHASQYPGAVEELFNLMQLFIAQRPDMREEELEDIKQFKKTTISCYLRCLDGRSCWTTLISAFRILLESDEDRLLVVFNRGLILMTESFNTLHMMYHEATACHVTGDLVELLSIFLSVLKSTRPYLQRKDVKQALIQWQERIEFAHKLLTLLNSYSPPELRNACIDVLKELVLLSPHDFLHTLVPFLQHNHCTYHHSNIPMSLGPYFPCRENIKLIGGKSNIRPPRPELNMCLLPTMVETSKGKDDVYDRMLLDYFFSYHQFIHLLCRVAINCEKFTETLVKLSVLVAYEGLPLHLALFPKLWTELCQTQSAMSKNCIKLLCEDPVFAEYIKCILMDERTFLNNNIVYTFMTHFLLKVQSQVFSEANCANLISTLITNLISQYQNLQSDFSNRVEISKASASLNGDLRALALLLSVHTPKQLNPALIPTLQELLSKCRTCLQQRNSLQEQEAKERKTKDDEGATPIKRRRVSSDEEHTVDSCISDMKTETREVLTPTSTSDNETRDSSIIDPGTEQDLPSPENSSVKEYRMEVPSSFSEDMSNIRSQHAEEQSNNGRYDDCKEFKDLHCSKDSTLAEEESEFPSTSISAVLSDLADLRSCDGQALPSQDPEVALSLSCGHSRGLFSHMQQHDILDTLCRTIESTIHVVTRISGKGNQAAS

Cl.Cn1ncc2c1CC(NC(=O)CCl)CC2 (stereo not given)
inactive: USP34 0.0665 | USP36 -0.0622 | USP38 0.034 | USP39 -0.0219 | USP4 0.0879
